According to PubChem BioAssay AID686978 (National Center for Advancing Translational Sciences (NCATS), 2013):
Screen size: about 420,000 compounds; about 64,000 (15%) were called active. Roughly 27% stayed inconclusive and do not appear here. The list is a sample of the results. Values without a mark were called inactive. The call rests on the fitted dose curve; in most records, active means well fitted inhibition curve with a large enough effect; inconclusive means small, poorly fitted or top-dose-only effect; inactive means flat fitted curve, though single readings scatter.

Assay: qHTS for Inhibitors of human tyrosyl-DNA phosphodiesterase 1 (TDP1): qHTS in cells in absence of CPT; further: nearly all actives have a fitted effect of over 55% in size
Conditions: DT40 Tdp1-/- hTDP1 cells, no CPT, ATP luminescence, 48 h; activity change, negative = growth inhibition: at 46.2 µM (top of the series)
How it was run: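 Growth of hTDP1-complemented DT40 Tdp1-knockout cells is measured by ATP luminescence after at least 48 hr compound exposure at 37 °C, with DMSO substituting for the 20 nM CPT used in the parallel screen.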
On the % scale 0 is the no-effect control and ±100 the full control effect; potency means the concentration at half of the fitted maximal effect.

| Structure (SMILES) | Potency | activity change, negative = growth inhibition [%] |
| --- | --- | --- |
| COc1ccc(CNc2nc(-c3ccc(Cl)cc3)cc(C(F)(F)F)n2)cc1 | 18.4 µM (active) | – |
| CN(C)C(=O)CCc1ccc2c3c([nH]c2c1)[C@]1(C)[C@@H](C(=O)N2CCCCC2)C[C@H](CC(=O)NCCC2=CCCCC2)C(=O)N1CC3 | 16.4 µM (active) | – |
| O=[N+]([O-])c1c(NCCO)cc(Sc2nc3ccccc3s2)c2nonc12 | 1.03 µM (active) | – |
| CCCC(=O)Nc1ccc2c(c1)nc1n2CCSC1 | – | -2.08 |
| CC1=C(c2ccc(F)cc2)S(=O)(=O)N=C1N1CCC(C(=O)NCCc2ccccc2C)CC1 | – | -20.4 |
| O=C(O)CCSc1nnc(-c2ccccc2)n1-c1ccccc1 | – | -12.5 |
| CCCc1cc(=O)[nH]c(SCC(=O)N2C(C)CCCC2C)n1 (centres undefined) | – | -4.08 |
| C/C(=N\NC(=S)NCc1ccccc1)C1CCCCC1 | 6.51 µM (active) | – |
| CC(=O)C[C@@H]1OC[C@H](CO)N1S(=O)(=O)c1ccc(C)cc1 | – | 11 |
| COc1ccc(/C=C/c2noc(-c3ccccc3O)n2)cc1OC | – | -20.9 |
| O=C1Oc2ccccc2C(=O)/C1=C/c1ccccc1O | 8.2 µM (active) | – |
| C[N+](C)(C)CCOP(=O)([O-])OC[C@H](O)CO | – | -9.67 |
| O=C(O)C1CC(=O)N(Cc2cccnc2)C1 (centres undefined) | – | -0.56 |
| CN(c1ccccc1)S(=O)(=O)c1ccc(Cl)c(C(=O)OCC(N)=O)c1 | – | -29.5 |
| Cc1ccc(C(C(=O)NCC2CCCO2)N(C(=O)c2snc(C(N)=O)c2N)c2ccc(C(C)C)cc2)o1 (centres undefined) | 18.4 µM (active) | – |
| CCOC(=O)c1ccc(N2C(=O)c3n[nH]c(C)c3C2c2ccc(O)c(OC)c2)cc1 (centres undefined) | 18.4 µM (active) | – |
| Cc1cc(C(=O)NNC(=O)c2cccc(S(=O)(=O)N3CCOCC3)c2)c2ccccc2n1 | – | -3.56 |
| CCc1nnc(NC(=O)CCC(=O)N2CCN(c3cc(C)ccc3C)CC2)s1 | – | -7.76 |
| O=C(CN1CCCCC1)Nc1ccccc1Cl | – | 5.93 |
| Cn1c2c(c(=O)n(C)c1=O)C1c3ccccc3OCC1C(C)(C)O2 (centres undefined) | – | -20.6 |
| CCOc1cc(/C=C2\C(=N)N3N=C(C)SC3=NC2=O)ccc1OCCOc1ccccc1 | – | -6.53 |
| Cc1ccc(CNC(=O)C2CCCN2C(=O)NCc2ccccc2)cc1 (centres undefined) | – | -7.07 |
| CCN(C(=O)COC(=O)Cc1c(F)cccc1Cl)c1c(N)n(Cc2ccccc2)c(=O)[nH]c1=O | – | -19.8 |
| CCOC(=O)CNc1nc(Cl)nc(Nc2ccc(OC)cc2OC)n1 | – | -24.2 |
| Cc1ccc(C(=O)NCC(=O)NC2CC2)cc1 | – | 4.14 |
| N#Cc1cc([N+](=O)[O-])ccc1NC(=O)COC(=O)c1cnccn1 | – | -19.1 |
| O=c1c(Cl)c(NC2CC2)cnn1-c1ccccc1 | – | -1.63 |

| Structure (SMILES) | Potency | activity change, negative = growth inhibition [%] |
| --- | --- | --- |
| CCc1ccccc1NC(=O)Cn1c(=O)n(-c2cccc(C)c2)c(=O)c2c1c1cc(OC)ccc1n2C | 2.06 µM (active) | – |
| Cc1ccc(S(=O)(=O)N2C[C@@H]3CCCC[C@@H]3[C@@H](C)[C@H]2c2cn(Cc3ccccc3)c3ccc(F)cc23)cc1 | 6.51 µM (active) | – |
| COC(=O)c1ccc(NC(=O)c2cc3c(CO)cnc(C)c3oc2=Nc2cccc(C(N)=O)c2)cc1 | inactive | – |
| COC(=O)c1cccc(C(=O)N2CCCC(Nc3ccc4c(c3)OCCO4)C2)c1 (centres undefined) | – | 11.9 |
| O=S(=O)(NCC1CCCO1)c1cnc(Cl)c(Cl)c1 (centres undefined) | – | -0.359 |
| C[C@H]1CN([C@@H](C)CO)C(=O)Cc2cc(NS(C)(=O)=O)ccc2O[C@@H]1CN(C)CC1CC1 | – | -11 |
| CSc1n[nH]c(-c2ccco2)n1 | – | -7.2 |
| CCOC(=O)N1CCN(C(=O)COc2ccc(Br)cc2)CC1 | – | -25.8 |
| CCc1nc2ccc(C(=O)Nc3cccc(OC)c3)cn2c1N(CCC(C)C)CCN(C)C | – | -99.5 |
| CC(C)(Oc1ccc(Cl)cc1)C(=O)OCC(=O)NCCc1ccc(S(N)(=O)=O)cc1 | – | -6.13 |
| CCC1(c2ccccc2)NC(=O)N(CC(=O)c2ccc3c(c2)OCO3)C1=O (centres undefined) | – | -7.08 |
| COc1ccc(CCNC(=O)CCNS(=O)(=O)c2cc(Br)cnc2N)cc1OC | – | -3.66 |
| CCOC(=O)CN1CC23C=CC(O2)C(C(=O)Nc2ccc(F)cc2)C3C1=O (centres undefined) | – | 3.97 |
| COc1ccc(OCCC(=O)c2ccc(OC)cc2)cc1 | 2.59 µM (active) | – |
| CCc1cccc(C)c1NS(=O)(=O)c1ccc(-c2cc(C)no2)s1 | 0.517 µM (active) | – |
| CCOC(=O)C1=C(C)NC(=S)NC1c1cccs1 (centres undefined) | – | -3.91 |
| CCCNC(=O)CCc1c(C)nc2c(c(C)nn2-c2ccccc2)c1C | – | -7.79 |
| CCCc1c(-c2ccccc2F)ncn1Cc1ccccc1OC | 1.16 µM (active) | – |
| Cc1ccc(C)c(NC(=S)NCC(c2cccnc2)N2CCOCC2)c1 (centres undefined) | – | -12.6 |
| O=C(NCc1ccccc1Cl)C1CCCO1 (centres undefined) | – | 7.89 |
| CC1CC(C)CN(C(=O)CSc2nnc(CSc3ncccn3)n2C)C1 (centres undefined) | – | -7.34 |
| COc1ccc(OC)c(S(=O)(=O)N2CCCC(C(=O)NCCc3ccccc3)C2)c1 (centres undefined) | – | -23.5 |
| COc1ccc(NC(=O)C2CCC(CNc3c(N4CCCCC4)c(=O)c3=O)CC2)c(OC)c1 (centres undefined) | – | -15.1 |
| COc1cccc(C(=O)Nc2ccc(N3CCCC3)cc2)c1 | 8.2 µM (active) | – |
| CC(CC(=O)C1C(C)C=CCC1(C)C)NNC(N)=O (centres undefined) | – | -7.87 |
| COc1ccc(S(=O)(=O)NCCCCOc2ccc(Cl)cc2)cc1 | 2.06 µM (active) | – |
| CC1CCCN(CCOCCOc2ccccc2-c2ccccc2)C1 (centres undefined) | 23.1 µM (active) | – |
